From PubChem BioAssay (NCATS)
Inconclusive results are not listed. Where a call stands in place of a potency, no number is given. Calls of active or inactive are those of the source. Calls follow the shape of the dose curve; as a rule, active = well fitted cell-killing curve with a large enough effect; inconclusive = small, poorly fitted or top-dose-only effect, or effect the other way; inactive = flat fitted curve, though single readings scatter.

Test: S16 Schwann cell viability assay (CellTiter-Glo assay) (AID 624031);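 also: cellular ATP luminescence as a viability measure; nearly all actives have a fitted effect of over 70% in size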
Details: S16 rat Schwann cells viability, 24 h; series mostly up to 25.7 µM
Source text: Charcot-Marie-Tooth-Association [CMTA]
National Center for Advancing Translational Sciences [NCATS]
Charcot-Marie-Tooth (CMT) disease was first characterized by Jean-Martin Charcot and Pierre Marie in France and, independently, by Howard Henry Tooth in England in 1886. CMT is one of the most common inherited neurological diseases, affecting approximately 1 in 2,500 Americans. […] The most prevalent type of CMT is known as CMT1A and caused by a duplication of the PMP22 gene which leads to over-expression of this protein. PMP22 is a glycosylated intrinsic membrane protein accounting for 2-5% of the myelin protein content, and its over-expression results in demyelination and subsequently axonal loss.
A pair of cellular transcription-based assays was developed in the S16 rat Schwann cell lines (Hai, M., et al., 2002) stably transfected with orthogonal reporters - firefly luciferase (Fluc) and beta-lactamase (beta-Lac) - whose expression is driven by an intronic regulatory element of the PMP22 gene (Jones, E.A., et al., 2011) to recapitulate endogenous expression of PMP22. A comprehensive library of approved drugs, the NCGC Pharmaceutical Collection (Huang, R., et al., 2011), was screened in the cross-validating platform of the orthogonal reporter assays to identify drug modulators inhibitory towards PMP22 expression.
A set of counter-screens was devised to address non-specific activity of the library. An ATP-dependent CellTiter-Glo assay (developed by Promega Corp) was utilized to control cell viability. In addition, biochemical Fluc enzyme assay was performed to assess direct inhibition of the Fluc enzymatic activity.
Hai, M., Muja, N., DeVries, G.H., Quarles, R.H. and Patel, P.I. Comparative analysis of Schwann cell lines as model systems for myelin gene transcription studies. J Neurosci Res, 2002. 69(4): pp 497-508
Huang, R., Southall, N., Wang, Y., Yasgar A., Shinn P., Jadhav, A. , Nguyen, D.-T. and Austin, C.P., The NCGC pharmaceutical collection: a comprehensive resource of clinically approved drugs enabling repurposing and chemical genomics. Sci Transl Med, 2011. 3(80): p. 80ps16.
Native S16 cells were seeded in white solid-bottom 1536 well plates at between 500-750 cells/6uL in DMEM medium containing 10% FBS, w/o phenol red. After overnight incubation at 37 degree Celsius/5% C02, 23 nL of compounds or DMSO were delivered to each well using a pin tool, followed by 24h-incubation at 37 degree Celsius/5% C02. Then one volume of CellTiter-Glo assay reagent (Promega) was added to each well for cell viability measured by a ViewLux plate reader (PerkinElmer). The % activity was determined by normalizing to the average readings from wells containing no cells relative to DMSO-treated cells (0% Activity). The concentration-effect curves were then classified based on curve quality (r2), response magnitude and degree of measured activity.

Structure (SMILES) | Potency
O=C(O)/C=C\c1ccc(Cn2ccnc2)cc1 | inactive
CC(C)N1CCN(c2ccc(OC[C@@H]3CO[C@@](Cn4cncn4)(c4ccc(Cl)cc4Cl)O3)cc2)CC1 | inactive
CC[C@]1(C)CC(=O)NC1=O | inactive
O=c1[nH]c(=O)n([C@@H]2C[C@H](O)[C@H](CO)O2)cc1I | inactive
C[C@@H]1CCC[C@H](C)N1NC(=O)c1ccc(Cl)c(S(N)(=O)=O)c1 | inactive
CC(C)(C)NC[C@H](O)c1cc(O)cc(O)c1 | inactive
CN(C)CC/C=C1\c2ccccc2CSc2ccccc21 | inactive
CO[C@]1(NC(=O)CSCC#N)C(=O)N2C(C(=O)O)=C(CSc3nnnn3C)CS[C@H]21 | inactive
CCn1cc(C(=O)O)c(=O)c2cc(F)c(N3CCN[C@@H](C)C3)c(F)c21 | inactive
NC(N)=NC[C@@H]1COC2(CCCCC2)O1 | inactive
CCN(CC)CCC[C@H](C)Nc1ccnc2cc(Cl)ccc12 | inactive
O=c1[nH]cnc2c1ncn2C1OC(CO)C(O)C1O (stereo not given) | inactive
COCCc1ccc(OC[C@H](O)CNC(C)C)cc1 | inactive
CC(=O)Nc1c(I)c(C(=O)N[C@H]2[C@@H](O)[C@H](O)[C@H](CO)O[C@@H]2O)c(I)c(N(C)C(C)=O)c1I | inactive
CCCN[C@@H](C)C(=O)Nc1ccccc1C | inactive
CCN(CC)CC#CCOC(=O)[C@@](O)(c1ccccc1)C1CCCCC1 | inactive
C[C@H](NCCc1ccc(O)cc1)[C@@H](O)c1ccc(O)cc1 | inactive
CO/N=C(/C(=O)NC1C(=O)N2C(C(=O)O)=C(CSc3nc(=O)c(O)nn3C)CSC12)c1csc(N)n1 (stereo not given) | inactive
CN(C)[C@@H]1C(=O)C(C(N)=O)=C(O)[C@]2(O)C(=O)C3=C(O)c4c(O)ccc(Cl)c4[C@H](O)[C@H]3C[C@@H]12 | inactive
C[n+]1ccccc1/C=N\O | inactive

Structure (SMILES) | Potency
Cn1c(=O)c2c(ncn2C[C@@H](O)CO)n(C)c1=O | inactive
C[C@@H]1c2cccc(O)c2C(O)=C2C(=O)[C@@]3(O)C(O)=C(C(N)=O)C(=O)[C@@H](N(C)C)[C@@H]3[C@@H](O)[C@@H]21 | inactive
O=C(C1CCCCC1)N1CC(=O)N2CCc3ccccc3[C@@H]2C1 | inactive
CCN1C(=O)N[C@@H](c2ccccc2)C1=O | inactive
CC(=O)O[C@@H](C)C[N+](C)(C)C | inactive
NS(=O)(=O)c1cc([C@@]2(O)NC(=O)c3ccccc32)ccc1Cl | inactive
CN[C@@H]1[C@H](O[C@@H]2O[C@H](CO)[C@@H](N)[C@H](O)[C@@H]2O)O[C@H]2C[C@@H](N)[C@@H](O[C@H]3[C@@H](O)[C@H](O)[C@H](N)C[C@@H]3N)O[C@H]2[C@H]1O | inactive
CCC[C@H]1C(=O)N2C(N(C)C)=Nc3ccc(C)cc3N2C1=O | inactive
C[N+](C)(C)CC(O)CC(=O)O (stereo not given) | inactive
CC1(C)S[C@@H]2[C@H](NC(=O)[C@H](C(=O)O)c3ccsc3)C(=O)N2[C@H]1C(=O)O | inactive
COc1ccccc1OC[C@H](O)COC(N)=O | inactive
C[N+]1(C)CCC[C@@H](OC(=O)C(O)(c2ccccc2)c2ccccc2)C1 | inactive
CC[C@@]12CCCN3CCc4c(n(c5ccccc45)C(=O)C1)[C@H]32 | inactive
C[C@@H](C(=O)O)c1cccc(C(=O)c2ccccc2)c1 | inactive
CCCN(CCC)C(=O)[C@@H](CCC(=O)O)NC(=O)c1ccccc1 | inactive
CC(C)(O/N=C(\C(=O)N[C@@H]1C(=O)N2C(C(=O)[O-])=C(C[n+]3ccccc3)CS[C@@H]12)c1csc(N)n1)C(=O)O | inactive
NC(=O)c1cc[n+](CC2=C(C(=O)O)N3C(=O)[C@@H](NC(=O)[C@H](c4ccccc4)S(=O)(=O)[O-])[C@@H]3SC2)cc1 | inactive
CN(N=O)C(=O)N[C@H]1[C@@H](O)[C@H](O)[C@H](CO)O[C@@H]1O | inactive
COc1cc(/C=C/C(=O)/C=C(O)/C=C/c2ccc(O)c(OC)c2)ccc1O | inactive
CN(C)[C@H]1C(=O)C(C(=O)NCN2CCCC2)=C(O)[C@]2(O)C(=O)C3=C(O)c4c(O)cccc4[C@@](C)(O)[C@H]3C[C@@H]12 | inactive
